Shown is part of a subset that was picked to be rich in hits.
IDE exosite FP = displaces the probe from the exo-site of human IDE. purified IDE, FL-6b probe fluorescence polarization; hits give low values. z-score at 20 µM. actives 6.3% (n = 17,000). AID 1259349;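 active means z-score of -3 or lower, meaning strong loss of probe binding signal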;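 further: His-tagged human IDE residues 42-1019 made in E. coli with 30 nM FL-6b probe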
Target sequence (P14735 42-1019 limits assumed): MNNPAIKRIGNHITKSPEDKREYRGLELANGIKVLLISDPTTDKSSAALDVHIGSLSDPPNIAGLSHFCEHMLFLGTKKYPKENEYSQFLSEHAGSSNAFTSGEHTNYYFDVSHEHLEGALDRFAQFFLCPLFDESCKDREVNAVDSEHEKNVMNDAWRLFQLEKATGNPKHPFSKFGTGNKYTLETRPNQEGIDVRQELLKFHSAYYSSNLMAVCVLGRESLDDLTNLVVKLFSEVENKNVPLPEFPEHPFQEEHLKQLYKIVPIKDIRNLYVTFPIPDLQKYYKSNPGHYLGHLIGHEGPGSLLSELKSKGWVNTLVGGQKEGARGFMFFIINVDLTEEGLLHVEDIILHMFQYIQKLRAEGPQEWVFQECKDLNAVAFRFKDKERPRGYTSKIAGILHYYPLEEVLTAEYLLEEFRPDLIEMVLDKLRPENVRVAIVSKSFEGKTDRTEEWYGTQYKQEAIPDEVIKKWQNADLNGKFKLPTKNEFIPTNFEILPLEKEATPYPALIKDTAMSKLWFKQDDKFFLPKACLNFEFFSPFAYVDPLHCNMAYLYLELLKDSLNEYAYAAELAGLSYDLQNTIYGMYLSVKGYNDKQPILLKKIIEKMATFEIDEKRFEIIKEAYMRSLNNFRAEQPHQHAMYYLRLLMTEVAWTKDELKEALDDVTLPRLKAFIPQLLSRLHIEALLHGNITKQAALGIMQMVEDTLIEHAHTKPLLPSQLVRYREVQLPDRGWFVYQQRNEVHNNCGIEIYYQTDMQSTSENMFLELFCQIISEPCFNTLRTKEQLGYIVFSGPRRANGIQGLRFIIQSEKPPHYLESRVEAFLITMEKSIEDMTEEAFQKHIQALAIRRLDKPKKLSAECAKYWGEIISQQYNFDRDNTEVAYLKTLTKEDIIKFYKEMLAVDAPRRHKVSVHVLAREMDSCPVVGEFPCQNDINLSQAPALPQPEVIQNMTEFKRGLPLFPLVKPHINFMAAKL
The depositor's hits bear a star; ! = a repeat was not active.

SMILES	IDE exosite FP
CN(C)C(=O)C[C@H]1CC[C@@H]2[C@H](COc3ccc(NC(=O)C4CCCCC4)cc3C(=O)N2C)O1	-0.088
COc1ccc2c3c(n(C)c2c1)[C@@H](CO)NCC31CCN(C(=O)Nc2ccc3c(c2)OCO3)CC1	0.96
O=C(CC1CC1)N1CC(=O)N2[C@H](CO)[C@@H](c3ccc(C#Cc4ccccc4)cc3)[C@@H]2C1	-7.7*
COc1cccc(C#Cc2ccc([C@@H]3[C@@H](C#N)N(C(=O)c4ccccn4)[C@@H]3CO)cc2)c1	-1.3
COc1ccc(-c2ccc([C@@H]3[C@@H](CO)N(C(=O)NC(C)C)[C@H]3C#N)cc2)cc1	0.16
O=C(c1ccccn1)N1CC(=O)N2[C@@H](CO)[C@H](c3ccc(C#Cc4ccccc4)cc3)[C@@H]2C1	-9.7*
O=C(c1ccncc1)N1CC(=O)N2[C@H](CO)[C@@H](c3ccc(/C=C/c4ccccc4)cc3)[C@@H]2C1	-1
CCCNC(=O)N1[C@H](C#N)[C@@H](c2ccc(-c3cccnc3)cc2)[C@@H]1CO	-1
N#C[C@H]1[C@H](c2ccc(-c3cncnc3)cc2)[C@@H](CO)N1C(=O)C1CCOCC1	0.76
Cc1ccc(-c2ccc([C@@H]3[C@H]4CN(C(=O)c5ccncc5)CC(=O)N4[C@H]3CO)cc2)cc1	-4.4*
Cn1cnc(S(=O)(=O)N2CCCCN3[C@H](CO)[C@@H](c4ccc(-c5ccccc5)cc4)[C@H]3C2)c1	1.3
CCC(=O)N1CC2(CCN(C(=O)Cc3ccccc3)CC2)c2c(n(C)c3cc(OC)ccc23)[C@@H]1CO	0.72
CNC[C@@H]1OCc2cn(nn2)CCCC(=O)N([C@H](C)CO)C[C@H]1C	-0.085
C/C=C/c1ccc([C@H]2[C@@H](CO)N(C(=O)c3cccnc3)[C@H]2C#N)cc1	3
O=C(c1ccccn1)N1CC(=O)N2[C@@H](CO)[C@H](c3ccc(C#CCc4ccccc4)cc3)[C@@H]2C1	-1.1
C/C=C/c1ccc([C@H]2[C@H]3CN(C(=O)Nc4ccc(OC)cc4)CC(=O)N3[C@H]2CO)cc1	-5.1*
COc1ccc(NC(=O)N2CCCCN3[C@@H](CO)[C@H](c4ccc(-c5ccccc5C)cc4)[C@@H]3C2)cc1	-10*
COc1ccc(-c2ccc([C@@H]3[C@@H](CO)N4C(=O)CN(C(=O)NC(C)C)C[C@H]34)cc2)cc1	-2.7
COc1cccc(-c2ccc([C@H]3[C@@H](CO)N4CCCCN(S(=O)(=O)c5cn(C)cn5)C[C@H]34)cc2)c1	-3.9*
CN(C)C(=O)c1ccc(-c2ccc(C3[C@@H]4CN(Cc5cccnc5)C[C@H]3N4)cc2)cc1 (stereo not given in full)	1.2
COCC(=O)N1C[C@H]2[C@@H](c3ccccc31)[C@@H](CO)N2C(=O)c1ccccc1F	0.44
COc1cccc(CN2CCCCN3[C@H](C2)[C@@H](c2ccc(-c4cccnc4)cc2)[C@@H]3CO)c1	1.3
Cc1cccc(S(=O)(=O)N2CCCCN3[C@H](CO)[C@H](c4ccc(-c5cccnc5)cc4)[C@@H]3C2)c1	4.4
CN(C)Cc1cn(CC[C@@H]2CC[C@@H](NC(=O)Cc3cccnc3)[C@@H](CO)O2)nn1	0.13
C/C=C/c1ccc([C@@H]2[C@@H](CNC(=O)CC)N(Cc3ccccn3)[C@H]2CO)cc1	4.4
SMILES	IDE exosite FP
Cc1cccc(-c2ccc([C@H]3[C@@H](CO)N4CCCCN(S(=O)(=O)c5ccccc5F)C[C@@H]34)cc2)c1	-0.051
O=C(O)C[C@H]1CC[C@H]2[C@@H](COC[C@H](O)CN2S(=O)(=O)c2ccc(Oc3ccccc3)cc2)O1	-0.29
O=C(Cc1ccccc1)N1CC(=O)N2[C@H](C1)[C@@H](c1ccc(C#CCc3ccccc3)cc1)[C@@H]2CO	-1.6
COc1cccc(C(=O)Nc2ccc3c(c2)C(=O)N(C)[C@@H]2CC[C@@H](CC(=O)N[C@H](C)c4ccccc4)O[C@@H]2CO3)c1	-0.77
O=C(c1ccccc1F)N1CC(=O)N2[C@@H](CO)[C@H](c3ccc(-c4cccnc4)cc3)[C@@H]2C1	-1.5
COc1ccccc1CNC(=O)C[C@@H]1C=C[C@H](NC(=O)CC2CC2)[C@H](CO)O1	-0.44
CS(=O)(=O)N1CCCCN2[C@H](CO)[C@@H](c3ccc(C#Cc4ccccn4)cc3)[C@H]2C1	-1.8
COCC(=O)N1CCCCN2[C@@H](CO)[C@H](c3ccc(-c4ccccc4)cc3)[C@@H]2C1	0.00094
Cc1ccccc1-c1ccc(C2[C@H]3CNC[C@@H]2N3S(=O)(=O)Cc2ccccc2)cc1 (stereo not given in full)	-7.3*
Cc1cccc(-c2ccc([C@H]3[C@@H](CO)N4CCCCN(S(=O)(=O)c5ccccc5C)C[C@H]34)cc2)c1	-0.56
O=C(C[C@H]1CC[C@H](NS(=O)(=O)c2ccccc2F)[C@@H](CO)O1)NCCCN1CCOCC1	0.13
COCC(=O)N1CC(=O)N2[C@H](CO)[C@@H](c3ccc(C#CC4CCCCC4)cc3)[C@H]2C1	1.1
O=C(c1ccncc1)N1CC(=O)N2[C@@H](CO)[C@H](c3ccc(-c4cccnc4)cc3)[C@@H]2C1	1.2
CCC(=O)N1CC(=O)N2[C@H](CO)[C@@H](c3ccc(-c4cccnc4)cc3)[C@@H]2C1	-1.4
COc1cccc(CN2CC3(CCN(C)CC3)c3c([nH]c4cc(OC)ccc34)[C@H]2CO)c1	-1.1
N#C[C@@H]1N[C@H](CO)[C@@H]1c1ccc(C#Cc2ccccc2F)cc1	0.92
O=C(c1cnccn1)N1C[C@@H]2N[C@H](C1)C2c1ccc(/C=C/c2ccccc2)cc1 (stereo not given in full)	-4.2*!
COC(=O)C[C@@H]1C=C[C@@H](N)[C@H](CO)O1	1.2
O=C(CC1CC1)N1CC(=O)N2[C@H](C1)[C@@H](c1ccc(C#Cc3ccc(F)cc3)cc1)[C@@H]2CO	0.15
COc1cccc(S(=O)(=O)N2[C@@H]3CNC[C@H]2C3c2ccc(-c3ccccc3C)cc2)c1 (stereo not given in full)	-5.3*
CC(C)(O)C#Cc1ccc([C@H]2[C@@H](CO)N3CCCCN(C(=O)c4cccnc4)C[C@@H]23)cc1	1.1
Cc1ccccc1-c1ccc([C@@H]2[C@@H](CO)N3CCCCN(C(=O)c4cccnc4)C[C@H]23)cc1	-2.2
CCC(=O)N1CC(=O)N2[C@H](CO)[C@H](c3ccc(C#CCc4ccccc4)cc3)[C@H]2C1	-3.6*
O=C(Nc1cc(F)ccc1F)N1CC(=O)N2[C@H](CO)[C@H](c3ccc(C#CC4CCCCC4)cc3)[C@@H]2C1	4
Cc1ccccc1-c1ccc([C@H]2[C@@H](CO)N3CCCCN(S(=O)(=O)Cc4ccccc4)C[C@H]23)cc1	0.6
SMILES	IDE exosite FP
O=C(C1CCC1)N1C[C@@H]2N[C@H](C1)C2c1ccc(-c2cccc(F)c2)cc1 (stereo not given in full)	1
C[C@@H]1CN([C@H](C)CO)C(=O)c2cc(NS(=O)(=O)c3cn(C)cn3)ccc2O[C@H]1CN(C)S(=O)(=O)c1ccc(F)cc1	-4.5*
N#C[C@@H]1[C@@H](c2ccccc2-c2ccc(F)cc2)[C@H](CO)N1C(=O)Cc1ccccc1	2.9
COc1ccc2c3c([nH]c2c1)[C@H](CO)N(Cc1cccc(F)c1)CC31CCN(C(C)=O)CC1	-6.6*
O=C(C1CCOCC1)N1CC(=O)N2[C@H](C1)[C@H](c1ccc(-c3cccnc3)cc1)[C@@H]2CO	-0.94
O=C(C[C@@H]1CC[C@@H]2[C@H](COC[C@H](O)CN2C(=O)Nc2ccc(Cl)cc2)O1)NCC1CCCCC1	-0.78

Compound activity: PubChem, Broad Institute
